Laboratory results taken from PubChem BioAssay AID463173 (ICCB-Longwood Screening Facility, Harvard Medical School, 2010).
In all, about 52,000 compounds went through this assay and about 4,300 (8.3%) were called active. Rule as the data show it: active = survival mostly below about 52% (no sharp cut-off); inactive = mostly above about 56%. What follows is part of a selection rich in actives, with near analogues and random picks from the rest.

The compounds below were run on DeltatarO mutant (assay: S. aureus survival, RN4220 and DeltatarO strains – OD600, teichoic acid synthesis inhibitors, primary screen (AID 463173)). Conditions: S. aureus RN4220 wild type/DeltatarO growth, OD600, 18 h, hits give low values, screened at 18.75 µg/mL (by protocol).

Row | Compound | survival
1 | CCCCOc1cccc(C(=O)N(Cc2ccc(N(C)C)cc2)C2CCS(=O)(=O)C2)c1 (centres undefined) | 56% (inactive)
2 | CC(C)N(C(C)C)S(=O)(=O)c1ccccc1 | 100% (inactive)
3 | O=C(NCCCN1CCN(c2ccccc2)CC1)c1sc2ncccc2c1-n1cccc1 | 91% (inactive)
4 | Cc1ccc2oc(C(=O)Nc3ccc(S(=O)(=O)Nc4ncccn4)cc3)cc(=O)c2c1 | 70% (inactive)
5 | O=C(CSc1nnc(COc2ccc(F)cc2)o1)N1c2ccccc2CCc2ccccc21 | 65% (inactive)
6 | CCCCNc1cc(NC2CCCCC2)c2c3c(onc13)-c1ccccc1C2=O | 92% (inactive)
7 | COc1cc(Cl)c(NC(=O)c2cc(CN3CCCC3)on2)c(OC)c1 | 94% (inactive)
8 | CN(Cc1ccccc1)C(=O)C1CCN(S(C)(=O)=O)CC1 | 80% (inactive)
9 | CCNC(=O)CCSc1nnc(-c2ccc(O)cc2)o1 | 95% (inactive)
10 | Cc1ccc2cccc(NC(=O)c3ccc(-c4ccc(Cl)cc4Cl)o3)c2n1 | 67% (inactive)
11 | CCOC(=O)Cn1c(=N)n(CCOc2ccc(OC)cc2)c2ccccc21 | 43% (active)
12 | O=C(CSc1nc(=O)n(Cc2ccncc2)c2c1CCC2)Nc1ccc(F)cc1F | 78% (inactive)
13 | COc1ccccc1CNC(=O)c1ccc2c(c1)N(Cc1cc(C)ccc1C)C(=O)c1ccccc1S2 | 68% (inactive)
14 | N#C/C(=C\c1ccc(Cl)cc1)C(=O)NCC1CCCO1 (centres undefined) | 44% (active)
15 | O=C1CN(C(=O)C2CCCCC2)C(c2ccccc2)c2cc(F)ccc2N1 (centres undefined) | 70% (inactive)
16 | Cc1nnc(NC(=O)CSc2nc3c([nH]c4ccccc43)c(=O)n2-c2ccc(Cl)cc2)s1 | 73% (inactive)
17 | CC(C)(C)NC(=O)CSc1nc(-c2ccc(F)cc2)cc(C(F)(F)F)n1 | 72% (inactive)
18 | COc1ccc(-c2[nH]c(-c3ccc(C)cc3)nc2SCC(=O)NCC2CCCO2)cc1 (centres undefined) | 82% (inactive)
19 | COc1ccc(C(C)=O)cc1CSc1nc(Nc2ccc(F)c(F)c2)c2ccccc2n1 | 25% (active)
20 | CCC(=O)N1CCc2cc(Br)cc(S(=O)(=O)NCCc3cccc(C)c3)c21 | 102% (inactive)

Row | Compound | survival
21 | COc1ccc(OCC(=O)OC2CCN(C)CC2)cc1 | 112% (inactive)
22 | O=C(CSc1nnnn1Cc1ccccc1)NCCc1ccccc1 | 89% (inactive)
23 | Cc1ccc2occ(CC(=O)Nc3nnc(C(C)C)s3)c2c1 | 70% (inactive)
24 | c1ccc(-c2noc(-c3cccnc3NCc3ccco3)n2)cc1 | 60% (active)
25 | COc1ccc(CNC(=O)C(CC(C)C)N2Cc3ccccc3C2=O)cc1 (centres undefined) | 126% (inactive)
26 | COc1ccc(-c2cc(C(=O)OC(C)C(=O)c3ccccc3)c3cccc(Cl)c3n2)cc1 (centres undefined) | 76% (inactive)
27 | O=C(CSc1nc2ccncc2[nH]1)Nc1ccccc1C(F)(F)F | 87% (inactive)
28 | CCOC(=O)c1ccccc1NC(=O)N(Cc1ccc(C)cc1)Cc1cccn1-c1nnc(N2CCCC2=O)s1 | 118% (inactive)
29 | CCCCn1c(CNC(=O)C23CC4CC(CC(C4)C2)C3)nnc1SCC(=O)Nc1ccc(F)cc1 | 54% (active)
30 | CC(C)c1nc2ccccn2c1NC1CCCCC1 | 102% (inactive)
31 | COc1ccc(-c2nc(SCC(=O)NC(C)CCc3ccccc3)n[nH]2)cc1 (centres undefined) | 17% (active)
32 | CCC(=O)c1cc2c(cc1NC(=O)c1cccc(Cl)c1)OCCO2 | 105% (inactive)
33 | O=c1ccc2cc(S(=O)(=O)Nc3ccc(OC(F)(F)F)cc3)ccc2[nH]1 | 91% (inactive)
34 | COc1ccc(S(=O)(=O)NCCc2sc3nc(-c4ccc(C)cc4)nn3c2C)cc1F | 72% (inactive)
35 | Cc1cc2oc(C(=O)Nc3c(C)n(C)n(-c4ccccc4)c3=O)cc(=O)c2cc1C | 78% (inactive)
36 | CN1CCN(C(=O)/C(=C/c2cccs2)NC(=O)c2cccs2)CC1 | 74% (inactive)
37 | O=C(Nc1cc(-c2nc3ccccc3s2)ccc1Cl)c1cc2ccccc2o1 | 105% (inactive)
38 | COc1ccc(CN2CCN(S(=O)(=O)c3ccc(NC(C)=O)cc3)CC2)c(OC)c1OC | 61% (inactive)
39 | O=C(NCc1ccccc1Cl)c1ccc2c(c1)N(Cc1ccccc1)C(=O)CS2 | 101% (inactive)
40 | Cc1[nH]n(-c2ccccc2)c(=O)c1C(c1cc(Cl)ccc1O)c1c(C)[nH]n(-c2ccccc2)c1=O | 49% (inactive)

Row | Compound | survival
41 | Cc1ccc(Cn2cc(CCC(=O)NCc3ccccc3F)c3ccccc32)cc1 | 77% (inactive)
42 | O=C(Cc1ccccc1)Nc1sc2c(c1C(=O)Nc1ccccc1Cl)CCCC2 | 31% (active)
43 | COc1cc(NC(=O)Cn2ccn(Cc3ccccc3OC)c(=O)c2=O)cc(OC)c1 | 52% (inactive)
44 | Cc1ccc(-c2nc3ccccc3o2)cc1NC(=O)Cc1ccc(Cl)cc1 | 73% (inactive)
45 | NC(=O)C1CCN(C(=O)C2CCN(S(=O)(=O)c3ccc(-n4cnnn4)cc3)CC2)CC1 | 97% (inactive)
46 | O=C(CN1c2ccc(Br)cc2-c2ccccc2S1(=O)=O)N1CCCCC1 | 91% (inactive)
47 | CCC(Cn1nnc2ccccc2c1=O)NC(=O)Nc1ccc(C)c(C)c1 (centres undefined) | 45% (inactive)
48 | CCc1ccc2oc(-c3cc(NC(=O)c4cccnc4)cc(C)c3O)nc2c1 | 65% (inactive)
49 | CCCSc1oc(-c2cccs2)nc1S(=O)(=O)c1ccc(Cl)cc1 | 65% (inactive)
50 | Cc1cc(NC(=O)c2ccc(NC(=O)CCS(=O)(=O)c3cccs3)cc2)ccc1Br | 35% (active)
51 | O=C(Nc1nc2n(n1)C(c1ccc(F)cc1)C=C(c1ccccc1)N2)c1ccc(Cl)cc1 (centres undefined) | 48% (inactive)
52 | Cc1ccccc1CSc1cn(CC(=O)N2CCCC2)c2ccccc12 | 58% (inactive)
53 | O=C(c1cnc2c(c1)COc1ccccc1-2)c1ccccc1O | 3% (active)
54 | Cc1ccc(-c2cc3ncc4c(n3n2)-c2cc(F)ccc2OC4)cc1 | 108% (inactive)
55 | CCOc1ccc(CN2CCN(Cc3ccc4c(c3)c3ccccc3n4CC)CC2)cc1 | 0% (active)
56 | O=C(Nc1ccccc1F)C(c1ccccc1)N1Cc2ccccc2C1=O (centres undefined) | 72% (inactive)
57 | Cc1[nH]c2ccc(-c3nnc(SCC(=O)N4CCc5ccccc54)o3)cc2c1C | 84% (inactive)
58 | COc1ccc(-c2csc3ncnc(Nc4ccc(OC)cc4OC)c23)cc1 | 64% (inactive)
59 | Cc1ccc(Cn2c(=O)n(CC3CCC(C(=O)N4CCOCC4)CC3)c(=O)c3sccc32)cc1 (centres undefined) | 75% (inactive)
